We go through 18 compounds from ChEMBL document CHEMBL3433997, “St. Jude Leishmania screening dataset” (2016).

Broadly, the inhibition is the relative decrease from the control value, in per cent.

Holding throughout (type): functional
The target of assay [1] is Solute carrier family 2, facilitated glucose transporter member 1 (Homo sapiens) (UniProt P11166). Kind of assay: ST_JUDE_LEISH: Cytotoxicity at 2uM final concentration against transgenic Leishmania Mexicana promastigotes LmGLUT1 that are glucose transport deficient and complemented with the human glucose transporter GLUT1. Activity is measured by DNA content using SYBR green in vitro.

The target in assay [2] is Hexose transporter 1 (Plasmodium falciparum) (UniProt O97467). Nature of the assay: ST_JUDE_LEISH: Cytotoxicity at 2uM final concentration against transgenic Leishmania Mexicana promastigotes LmPfHT that are glucose transport deficient and complemented with the Plasmodium falciparum hexose transporter. Activity is measured by DNA content using SYBR green in vitro.
Assay [3] addresses Glucose transporter (Leishmania mexicana) (UniProt O61059). Kind of assay: ST_JUDE_LEISH: Cytotoxicity at 2uM final concentration against transgenic Leishmania Mexicana promastigotes LmGT2 that are glucose transport deficient and complemented with the L. Mexicana glucose transporter 2. Activity is measured by DNA content using SYBR green in vitro.

SMILES strings stand for the structures.

Sequence of Solute carrier family 2, facilitated glucose transporter member 1 (Homo sapiens) (P11166 whole entry): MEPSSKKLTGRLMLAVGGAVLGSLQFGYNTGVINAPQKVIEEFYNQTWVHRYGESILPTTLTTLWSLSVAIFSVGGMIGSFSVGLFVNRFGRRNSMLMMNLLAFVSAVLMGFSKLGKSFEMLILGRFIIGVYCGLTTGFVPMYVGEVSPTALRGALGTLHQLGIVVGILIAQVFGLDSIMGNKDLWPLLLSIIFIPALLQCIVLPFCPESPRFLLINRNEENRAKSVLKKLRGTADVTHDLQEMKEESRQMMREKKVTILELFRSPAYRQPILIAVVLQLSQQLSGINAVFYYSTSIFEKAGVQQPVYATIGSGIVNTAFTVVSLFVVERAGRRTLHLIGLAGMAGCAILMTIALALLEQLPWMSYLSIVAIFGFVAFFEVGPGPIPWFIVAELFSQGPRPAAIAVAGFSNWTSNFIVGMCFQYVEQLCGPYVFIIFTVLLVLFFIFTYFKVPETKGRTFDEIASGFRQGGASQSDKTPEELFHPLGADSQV

Regarding `N=C(N)NN=Cc1c2ccc(Cl)cc2c(Cl)c2ccc(Cl)cc12`, the inhibition turned out to be 83.8% in assay [1], 23.8% in assay [2] and 61.9% in assay [3].
Taken in the same sequence, the figures for `O=[N+]([O-])c1ccc(-n2nc(Cc3ccccc3)n(Cc3cccc(F)c3)c2=S)c(C(F)(F)F)c1` were 2.84%, 3.14% and -0.25%.
For `Cc1noc(-c2ccc(O)cc2O)c1-c1ccc2c(c1)OCCCO2`, in that order: 0.11%, 0.09% and 0.22%.
Taken in the same sequence, the figures for `CCCCCn1c(Sc2ccc(C#N)c([N+](=O)[O-])c2)nnc1-c1cccs1` were 2.86%, 6.4% and 2.32%.
For `O=S(=O)(Nc1cccc(CCN2CCC(N3CCCCC3)CC2)c1)c1ccc(Cl)cc1`, the inhibition in assay [1] came to 1.09%; in assay [2], 1.72%; in assay [3], 0.8%.
For `O=C(NCC1CCN(CCN2CCc3ccc4c(c3C2)OCO4)CC1)c1ccc(-c2ccc(C(F)(F)F)cc2)cc1`, in that order: 2.17%, 4.3% and 1.81%.
Regarding `Cn1nc(-c2cccc(CN[C@@H]3CCc4ccc(O)cc43)c2)c2cnc(NC3CCCC3)nc21`, the results for the inhibition in assay [1], in assay [2] and in assay [3] were 4.2%, 3.87% and 4.68%, respectively.
Taken in the same sequence, the figures for `COc1cc(NC(=O)Nc2cc(C)nc3ccccc23)cc(OC)c1` were 0.54%, 0.94% and 2.05%.
`CCNS(=O)(=O)c1ccc(Oc2ccc([N+](=O)[O-])cc2)cc1`: the inhibition is 0.11% in assay [1], -1.31% in assay [2] and -1.68% in assay [3].
Taken in the same sequence, the figures for `Cc1ccccc1N1CCN(c2ccc(C(=O)Nc3ccccc3)cn2)CC1` were 9.19%, 7.8% and 3.84%.
Taken in the same sequence, the figures for `CCCCSc1nc2c(c(=O)n1Cc1ccco1)C1(CCCCC1)Cc1ccccc1-2` were 0.71%, 1.36% and 1.89%.
For `CC(C)Cc1csc(NC(=O)C=Cc2ccco2)c1C(=O)O`, in that order: -0.28%, 0.8% and -0.08%.
With `CCN1CCN(Cc2ccc3nc(-c4cc(C)n(Cc5cc(Cl)ccc5OCc5ccccc5)n4)[nH]c3c2)CC1`, the inhibition was 3.5% in assay [1], 3.38% in assay [2] and -0.3% in assay [3].
In the case of `CCOc1cc(C(=O)N[C@@H](Cc2ccccc2)[C@H](O)CNCc2cccc(OC)c2)cc(N2CCCCS2(=O)=O)c1`, the inhibition in assay [1] worked out at 5.4%; in assay [2], 5.25%; in assay [3], 3.08%.
For the compound `FC(F)(F)c1ccc2[nH]c(-c3ccc(-c4cccc(CN5CCC(CCN6CCCCC6)CC5)c4)cc3)nc2c1`, the inhibition turned out to be 3.12% in assay [1], 4.82% in assay [2] and 2.53% in assay [3].
Taken in the same sequence, the figures for `COc1ccc(-c2ccc(CNCc3ccccc3)cc2)cc1S(=O)(=O)NCCN1CCCC1` were 4.97%, 1.92% and -1.36%.
Taken in the same sequence, the figures for `Cc1cc(NCCc2ccccc2)nc(NC(=N)Nc2cccc([N+](=O)[O-])c2)n1` were 11.1%, 10.5% and 5.24%.
Taken in the same sequence, the figures for `CCN(CCCN1CCCCC1)c1cc(C)nc(Nc2ccc(C)cc2C(F)(F)F)n1` were -1.87%, 0.39% and -1.54%.
